In all, about 360,000 compounds went through this assay and about 6,200 (1.7%) were called active.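 Rule for the calls: active = inhibition of at least 50% at 20 µM; inactive = the rest.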 Only a selection was taken, and actives are over-represented in it overall.

Usually inhibition stands for the drop in the measured response relative to a control, in per cent.

A short description of the test: Peg3 promoter-driven luciferase inhibitors, primary screen, cell-based, HeLa, luciferase luminescence (AID 588405). To be noted: HeLa PEG-Prom luciferase reporter, overnight, at 20 µM, hits give high values. In general terms: In a reporter assay the amount or activity of a reporter protein is the signal.
Regarding `CC[C@]12c3[nH]c4ccc(Cl)cc4c3CCN1C(=O)[C@@H](CC(=O)NCCN1CCOCC1)C[C@@H]2C(=O)N1CCN(C(=O)C2CC2)CC1`, the inhibition was -0.39% (inactive).
`CCNC(=O)C1(C)CCCN(C(=O)c2ccc3ccccc3n2)C1` (stereo not given): the inhibition was -7.45% (inactive).
For the compound `CN[C@H]1C[C@H]2c3cc(Oc4ccccc4C)ccc3CCN2C(=O)[C@H]1[C@H](C)O`, the inhibition is -28.3% (inactive).
`CSc1ccc(-c2c(C#N)c(N)nc3c2c(C)nn3-c2ccccc2)cc1`: the inhibition is 76.2% (active).
As for `O=C(CN1C(=O)NC2(CCOc3ccccc32)C1=O)Nc1cccc([N+](=O)[O-])c1` (stereo not given), the inhibition is 10.4% (inactive).
On to `CCNC(=O)C1(C)CCCN1C(=O)c1ccc(N(C)C)cc1` (stereo not given), for which the inhibition is -3.48% (inactive).
On to `CN(C)c1ccc(Nc2c3c4c(cccc4n(C)c2=O)C(=O)c2ccccc2-3)cc1`, for which the inhibition is 54.9% (active).
On to `CSCC[C@H](NC(=O)CCCn1nnc2ccccc2c1=O)C(=O)O`, for which the inhibition is 4.76% (inactive).
In the case of `O=C(Nc1ccccc1)C1CCN(C(=O)c2ccc(Br)cc2)CC1`, the inhibition was -7.9% (inactive).
With `CCCCSc1[nH]c(=O)c(C(=O)OCC)cc1C#N`, the inhibition was 3.02% (inactive).
For `O=C(O)CCN1C(=O)CC2(CCCCC2)C1=O`, the inhibition is -1.96% (inactive).
For the compound `Nc1nc2c(ncn2[C@@H]2O[C@H](CNCc3ccc(OCCCN4CCOCC4)cc3)[C@@H](O)[C@H]2O)c(=O)[nH]1`, the inhibition is -2.38% (inactive).
For `FC(F)(F)c1ccccc1Cc1c(-c2ccccc2)nc2c3ccccc3ccn12`, the inhibition is -34.1% (inactive).
On to `Cc1nc2scc(-c3cccs3)c2c(=O)n1N`, for which the inhibition is 3.36% (inactive).
`Cc1cc(C)cc(C(=O)NCCN2CCOCC2)c1`: the inhibition was 3.53% (inactive).
The result for `CC(=O)Nc1cc(-c2cccc(CO)c2)cn2c(-c3cccc(C(F)(F)F)c3)cnc12` reads 19.9% (inactive); that for `CCOC(=O)c1c(-n2cnnn2)sc(C)c1C`, -0.91% (inactive).
For `CC1CC(C)CN(CCOc2cccc3ccccc23)C1` (stereo not given), the inhibition is -6.14% (inactive).
`CCCCC(=O)N(C)c1c(CC)nc2c(OCc3ccc(Cl)cc3Cl)cccn12`: the inhibition was 39% (inactive).
With `C=CCn1c(C)cc(C2=NNC(=NCC)SC2)c1C`, the inhibition was 106% (active).
In the case of `CN1C[C@@H](CO)O[C@@H](n2cnc3c(N4CCN(CCO)CC4)ncnc32)C1`, the inhibition was 8.41% (inactive).
The result for `COc1ccc2sc(-c3ccc(S(C)(=O)=O)cc3)c(C#Cc3cncn3C)c2c1` reads 54.5% (active).
For the compound `COc1cccc(CNC(=O)Cc2csc(Nc3nc(=S)[nH]c4ccccc34)n2)c1`, the inhibition was 29.3% (inactive).
On to `COc1ccc(N(C)C(=O)CCS(=O)(=O)c2cccc3nsnc23)cc1`, for which the inhibition is -4.4% (inactive).
The result for `Cc1nc2c(OCC(=O)C(C)(C)C)cccn2c1N(C)Cc1cccs1` reads -4.66% (inactive).
With `c1c2c(cc3sc(N4CCCCC4)nc13)OCCO2`, the inhibition is 80.5% (active).
In the case of `NS(=O)(=O)c1ccc(N=Nc2c(O)[nH]c3ccc(Br)cc23)cc1`, the inhibition was 98.7% (active).
`CC(NC(=O)Nc1ccccc1)C(c1cccs1)N1CCN(c2ccccc2)CC1` (stereo not given): the inhibition is 66.2% (active).
The same measure for `COc1ccc(NC(=O)/C(N=Nc2cccc(S(=O)(=O)Nc3ccc(SC(F)F)cc3)c2)=C(\C)O)cc1`: 50.3% (active); for `O=C(NC1CCCC1)C(c1c(F)cccc1Cl)N(C(=O)c1csnn1)C1CC1` (stereo not given): 16.7% (inactive).
`CC(C)(C)CC(C)(C)NCC(O)COCCOc1ccc(Br)cc1` (stereo not given): the inhibition is 103% (active).
Consider `CCCNC(=O)c1cc(C2CCCN(C(=O)c3ccc4c(c3)CCO4)C2)on1` (stereo not given), for which the inhibition is 11% (inactive).
For the compound `O=C(CSc1nc(=O)n2ccccc2n1)Nc1ccc2c(c1)OCCO2`, the inhibition was -14.4% (inactive).
For `Cc1ccc(CN2CCC(N3CCC(C(=O)NCC4CCCO4)CC3)CC2)o1` (stereo not given), the inhibition is -0.4% (inactive).
The same measure for `CC(C)CCNC(=O)c1[nH]c(C(F)(F)F)nc1-c1ccccc1`: 11.4% (inactive); for `CC1(C(=O)NS(=O)(=O)c2ccccc2Cl)CCN1C(=O)c1cccc(F)c1` (stereo not given): -6.7% (inactive); for `CC(C)Cc1nnc(NC(=O)CCC(=O)Nc2ccc3cn[nH]c3c2)s1`: 19.8% (inactive).
The result for `CCOc1ccc(Cl)cc1-c1cc(C(=O)NCc2cccs2)[nH]n1` reads -9.07% (inactive).
As for `COc1ccc(NC(=O)Cn2c(-c3ccc(OC)cc3)cn(-c3ccc(C)cc3)c2=O)cc1`, the inhibition was -103% (inactive).
In the case of `CCOC(=O)c1sc(C)c2c1NC(C)(c1cccc3ccccc13)NC2=O` (stereo not given), the inhibition is 34.8% (inactive).
Turning to `CN(C)C(CNC(=O)c1ccc(OCc2cn3ccccc3n2)cc1)c1ccco1` (stereo not given), the inhibition is -55.3% (inactive).
As to `CC1CC(C)(C)n2c(O)c(N=NC(N)=S)c3cccc1c32` (stereo not given), the inhibition is 29.2% (inactive).
The result for `COc1ccc2[nH]c(=O)c(CN(Cc3cccnc3)S(=O)(=O)c3ccccc3F)cc2c1` reads 59.6% (active); that for `COc1ccc(-c2cc(-c3ccc(N)cc3)nc(N)c2C#N)cc1OC`, 28.4% (inactive).
`Brc1ccc(-c2noc(-c3ccccc3)n2)o1`: the inhibition is -291% (inactive).
As for `CCOC(=O)C1(Cc2ccccc2C)CCCN(C(=O)c2ccc(COC)o2)C1` (stereo not given), the inhibition is -235% (inactive).
In the case of `COc1cc(SC)ccc1C(=O)NNC(=O)C1COc2ccccc2O1` (stereo not given), the inhibition is -36.6% (inactive).
The same measure for `COc1ccc(-c2nc3ccc(Br)cn3c2Cc2ccc(C)cc2)cc1OC`: -58.2% (inactive); for `Cc1ccc(N2C(=O)CC(NCc3ccc4c(c3)OCO4)C2=O)cc1Cl` (stereo not given): -15.9% (inactive); for `NC(c1csc(NC(=O)Nc2ccccc2Oc2ccccc2)n1)c1ccccc1Cl` (stereo not given): 58.1% (active).
Regarding `COc1ccc(-c2nnc3n2CCCCC3)cc1`, the inhibition was 11.4% (inactive).
Turning to `CCOCCC(=O)Nc1ccc2c(c1)c(=O)n(C)n2-c1ccc2ccccc2c1`, the inhibition is -14.8% (inactive).
For `O=C(CSc1ncnc2scc(-c3ccccc3)c12)NCc1ccc2c(c1)OCO2`, the inhibition is 26.7% (inactive).
In the case of `O=C(Nc1cccc(Cc2ccccc2)c1)Nc1ccc2nc([C@@H]3O[C@H](CO)[C@@H](O)[C@H](O)[C@H]3O)[nH]c2c1`, the inhibition is -16.1% (inactive).
As for `Cc1ccc(CN2CC(N3CCC(Cc4ccccc4)CC3)CS2(=O)=O)cc1` (stereo not given), the inhibition was 15.9% (inactive).

The values are drawn from PubChem BioAssay AID588405 (Sanford-Burnham Center for Chemical Genomics, 2011).
